For 40 compounds, IRF reporter results are on record in the supplement of paper PMC10646978.

± gives the standard deviation.

In the assay the test system is RAW-Dual (murine macrophage reporter line). As to the kind of experiment: IRF reporter (Lucia luciferase) activity fold change vs agonist alone; higher = enhanced IRF activity. To be noted: modulator concentration 10 µM; agonist: MPLA […]. In short, it runs like this:
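In 384-well plates holding 50 000 RAW-Dual murine macrophage reporter cells per well, compound at 10 μM final was pre-incubated for 1 hour at 37 °C, after which a PRR agonist was added overnight. Supernatant SEAP read with QUANTI-Blue at 620 nm absorbance reported NF-κB, and Lucia luciferase read with QUANTI-Luc luminescence reported IRF. Fold change values come from dividing each reporter signal by the mean of agonist-only control wells on the same plate, averaged over replicate plates with propagated errors.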
Turning to `CC1ON(c2ccc(Cl)c(Cl)c2)C(=O)NC1=O` (stereo not given), the IRF reporter was 1.49 ± 0.24.

Take `Oc1ccc2ccccc2c1SSc1c(O)ccc2ccccc12`: the IRF reporter turned out to be 0.908 ± 0.096. The value for `COc1ccc2cc1Oc1ccc(cc1)C[C@H]1c3c(cc4c(c3Oc3cc5c(cc3OC)CCN(C)[C@@H]5C2)OCO4)CCN1C` was 0.889 ± 0.12. Turning to `CCOc1ccc(OCCCCOc2cccc(C)c2)cc1`, the IRF reporter came out at 1.07 ± 0.068. The value for `Cc1cccc(C)c1N(CC(=O)Nc1ccc(-c2ncon2)cc1)C(=O)C1CCS(=O)(=O)CC1` was 0.982 ± 0.086.

With `c1ccc(-n2nnnc2Sc2ncnc3sc4c(c23)CCCC4)cc1`, the IRF reporter is 0.835 ± 0.14. The value for `O=S(=O)(Cc1ccccc1)Nc1ccccn1` was 1.27 ± 0.15; that for `COc1c(C)c2c(c(O)c1C/C=C(\C)CCC(=O)O)C(=O)OC2` was 1.31 ± 0.11; that for `O=C(CCCN1CCN(c2ccccn2)CC1)c1ccc(F)cc1` was 1.15 ± 0.12.

For the compound `Cc1cc(OC2CCN(C(=O)c3csc(C)n3)CC2)nc(C)n1`, the IRF reporter was determined as 1.15 ± 0.23. In the case of `O=C1C(Cl)=C(N2CCCCC2)C(=O)N1c1ccc(Cl)c(Cl)c1` it was 1.22 ± 0.27.

For `CN(C)CCC(c1ccccc1)c1ccccn1.O=C(O)/C=C\C(=O)O` (stereo not given), the IRF reporter was found to be 0.0354 ± 0.0064. The value for `CS(=O)(=O)N(CC(=O)NC1CC1)c1cccc2ccccc12` was 1.16 ± 0.17; that for `Cc1ccc(-c2cc(NC(=O)c3ccc([N+](=O)[O-])cc3)[nH]n2)cc1` was 1.82 ± 0.13.

In the case of `Cn1nc(CNS(=O)(=O)c2cccc(C(F)(F)F)c2)c2c1CCOC2`, the IRF reporter is 1.12 ± 0.11.

As for `CC(C)NCC(O)COc1cccc2ccccc12.Cl` (stereo not given), the IRF reporter was 1.12 ± 0.29. On to `CCOC(=O)C1=C(C)N(c2ccc(OC)cc2)C(=O)C1=Cc1ccc(C(=O)O)cc1`, for which the IRF reporter amounted to 1.39 ± 0.15.

As to `Oc1ccc(N=Cc2ccccc2O)cc1`, the IRF reporter came out at 0.839 ± 0.14. In the case of `CC(=O)N1CC(C(=O)Nc2ccc(Br)c(C)c2)C1` it was 0.909 ± 0.089. In the case of `CCOc1cc([C@@H](CS(C)(=O)=O)N2C(=O)c3cccc(NC(C)=O)c3C2=O)ccc1OC` it was 1.14 ± 0.15; in that of `Cc1cn2nc(C(=O)Nc3ccccc3N3CCN(C)CC3)cc2c(=O)[nH]1`, 1.09 ± 0.098. Turning to `O=c1ncnc2[nH][nH]cc1-2`, the IRF reporter worked out at 1.31 ± 0.15.

With `COC(=O)C1=CN(CC2CCCO2)C=C(C(=O)OC)C1c1ccsc1` (stereo not given), the IRF reporter is 1.43 ± 0.18.

Regarding `CCOc1ccccc1OCCCCOc1cccc(C)c1C`, the IRF reporter was 1.1 ± 0.27. In the case of `Cc1cccc(-c2cc3nc(C)c(Cl)c(O)n3n2)c1` it was 1.04 ± 0.24; in that of `O=C(NNC(=O)c1sc2cc(F)ccc2c1Cl)Nc1ccc(Cl)cc1`, 1.12 ± 0.091; in that of `Cc1cn([C@H]2C=C[C@@H](CO)O2)c(=O)[nH]c1=O` [Prestw-1279], 0.877 ± 0.13. The value for `CCCCC1(C)OC(=O)C(=Cc2ccc(OC)c([N+](=O)[O-])c2)C(=O)O1` (stereo not given) was 1.25 ± 0.15.

For the compound `CC1(C)CCCC2(C)C1CCC1(C)OC(=O)CC12` (stereo not given), the IRF reporter came to 1.37 ± 0.18. Turning to `Cn1cc(CC(=O)NC2CCN(c3cc(C(F)(F)F)ncn3)CC2)c2ccccc21`, the IRF reporter was determined as 1.39 ± 0.1. The value for `COCCN1C(=O)CN(C2CCN(Cc3cc(OC)cc(OC)c3)CC2)C1=O` was 1.13 ± 0.13; that for `CC(C)Cn1cc(Cl)c(=O)n(CC(C)C)c1=O` was 0.991 ± 0.19; that for `Br.CCCc1cc(-c2nc(-c3ccc(C)cc3)cs2)ccn1` was 1.65 ± 0.32.

On to `CCCCCn1c(=O)[nH]c2cc(C(=O)N3CCN(C(=O)OCC)CC3)ccc2c1=O`, for which the IRF reporter was 1.24 ± 0.14.

For `COc1ccc(NC(=O)Cc2cn(Cc3ccccc3)c3ccccc23)cc1OC`, the IRF reporter was found to be 1.39 ± 0.4. For the compound `O=C(NN=Cc1sc2ccccc2c1Cl)c1ccncc1`, the IRF reporter amounted to 1.14 ± 0.11. On to `CS(=O)(=O)N(CC(=O)NCC1CCCO1)c1ccc(Cl)c(C(F)(F)F)c1` (stereo not given), for which the IRF reporter is 1.52 ± 0.15. The value for `COC(=O)C1C(c2ccccc2)C(C(=O)Oc2ccc(C(C)=O)cc2)C1c1ccccc1` (stereo not given) was 1.28 ± 0.15. In the case of `CCN(CC)Cc1ccc(Nc2ccnc3cc(Cl)ccc23)cc1O.Cl.Cl` it was 1.04 ± 0.16; in that of `CS(=O)(=O)N1CC(C(=O)N2CCN(c3cccc(Cl)c3Cl)CC2)C1`, 0.958 ± 0.13.
